About 83,000 compounds went through this panel and 20% of them were active in at least one assay; those are over-represented in the sample as a whole.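 Single-concentration screen, 48 h exposure, 96-well plates. Endpoint: percent growth. Below 10 = active.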 Active and inactive are the calls of the source.
What was measured:
Test in all cases: NCI-60 one-dose screen, 48 h (100 = growth as untreated, 0 = no growth, -100 = all killed)
Conditions in all cases: 10 µM unless noted
DU-145 prostate = tested on: DU-145 prostate
K-562 leukemia = tested on: K-562 leukemia
MALME-3M melanoma = tested on: MALME-3M melanoma
MDA-MB-231 breast = tested on: MDA-MB-231 breast
RXF 393 renal = tested on: RXF 393 renal
SF-268 CNS = tested on: SF-268 CNS
SF-295 CNS = tested on: SF-295 CNS
SF-539 CNS = tested on: SF-539 CNS
UACC-257 melanoma = tested on: UACC-257 melanoma
M14 melanoma = tested on: M14 melanoma
HT29 colon = tested on: HT29 colon
SNB-75 CNS = tested on: SNB-75 CNS
U251 CNS = tested on: U251 CNS
PC-3 prostate = tested on: PC-3 prostate
UACC-62 melanoma = tested on: UACC-62 melanoma
LOX IMVI melanoma = tested on: LOX IMVI melanoma
SK-MEL-28 melanoma = tested on: SK-MEL-28 melanoma
HCT-15 colon = tested on: HCT-15 colon
SNB-19 CNS = tested on: SNB-19 CNS
SK-MEL-5 melanoma = tested on: SK-MEL-5 melanoma

Measured: growth

CCc1ccc(C(c2ccc(CC)cc2)C(Cl)(Cl)CCl)cc1
inactive: DU-145 prostate 110% | K-562 leukemia 106% | MALME-3M melanoma 96.6% | MDA-MB-231 breast 88.7% | RXF 393 renal 131% | SF-268 CNS 93.7% | SF-295 CNS 105% | SF-539 CNS 96.3% | UACC-257 melanoma 110% | M14 melanoma 100% | HT29 colon 76.8% | SNB-75 CNS 80.6% | U251 CNS 89% | PC-3 prostate 80.5% | UACC-62 melanoma 88.2% | LOX IMVI melanoma 93.6% | SK-MEL-28 melanoma 92.4%

COc1ccc(S(=O)(=O)NCCCNc2cc(-c3c(-c4cccc(OC)c4)nc4sccn34)ccn2)cc1
inactive: DU-145 prostate 46.4% | K-562 leukemia 25.6% | MALME-3M melanoma 66.1% | MDA-MB-231 breast 46.8% | RXF 393 renal 56% | SF-268 CNS 44.9% | SF-295 CNS 40.5% | SF-539 CNS 61.9% | UACC-257 melanoma 53.3% | M14 melanoma 45% | HCT-15 colon 35.7% | HT29 colon 35% | SNB-19 CNS 62.7% | U251 CNS 59.4% | PC-3 prostate 26.9% | UACC-62 melanoma 20.4% | LOX IMVI melanoma 46.6% | SK-MEL-28 melanoma 65.5%

C=C(C[n+]1ccccc1)[C@@H]1CC[C@]2(C(=O)OC)CC[C@]3(C)[C@H](CC[C@@H]4[C@@]5(C)CC[C@H](O)C(C)(C)[C@@H]5CC[C@]43C)[C@@H]12
inactive: DU-145 prostate 114% | K-562 leukemia 95.7% | MALME-3M melanoma 103% | MDA-MB-231 breast 114% | RXF 393 renal 106% | SF-268 CNS 97% | SF-295 CNS 103% | SF-539 CNS 91.2% | UACC-257 melanoma 100% | M14 melanoma 102% | HT29 colon 94.5% | SNB-19 CNS 106% | U251 CNS 99% | SK-MEL-5 melanoma 96.5% | UACC-62 melanoma 91.5% | LOX IMVI melanoma 92% | SK-MEL-28 melanoma 108%
active: PC-3 prostate -77.4%

C=C1C(=O)O[C@H]2[C@H]1CC/C(Cn1cc(Cn3ccc4ccccc43)nn1)=C\CC[C@@]1(C)O[C@@H]21
inactive: DU-145 prostate 18.1% | SF-268 CNS 39.9% | SF-295 CNS 76.2% | UACC-257 melanoma 41.3% | M14 melanoma 14.4% | SNB-19 CNS 71.1% | U251 CNS 48.7% | PC-3 prostate 40.8% | SK-MEL-5 melanoma 30.1% | UACC-62 melanoma 33.4% | SK-MEL-28 melanoma 14%
active: K-562 leukemia -16.5% | MALME-3M melanoma -54.5% | MDA-MB-231 breast -24.8% | RXF 393 renal -22.9% | SF-539 CNS -62.8% | HCT-15 colon -34.5% | HT29 colon -13.8% | LOX IMVI melanoma -82.8%

Cc1cc(Cl)ccc1Nc1nc(C(F)(F)F)ccc1C(=O)N/N=C/c1ccc(F)cc1
inactive: DU-145 prostate 35.2% | RXF 393 renal 17.8% | SF-268 CNS 19.6% | SF-295 CNS 17.4% | SF-539 CNS 24.6% | SNB-75 CNS 42% | UACC-62 melanoma 15.4% | SK-MEL-28 melanoma 34.1%
active: K-562 leukemia 5.33% | MALME-3M melanoma 6.12% | MDA-MB-231 breast -9.74% | UACC-257 melanoma 8.52% | M14 melanoma 2.84% | HT29 colon 4.55% | U251 CNS 3.86% | SK-MEL-5 melanoma 5.06% | LOX IMVI melanoma 0.251%

CC[C@H](CO)Nc1nc(NCc2ccccc2)n2ncc(C(C)C)c2n1
inactive: UACC-257 melanoma 24.2%
active: DU-145 prostate 7.53% | K-562 leukemia 2.92% | MALME-3M melanoma -17% | MDA-MB-231 breast 8.97% | RXF 393 renal -13.9% | SF-268 CNS 5.86% | SF-295 CNS 0.519% | SF-539 CNS -46% | M14 melanoma 8.94% | HT29 colon 3.07% | SNB-75 CNS -73.4% | U251 CNS 5.23% | SK-MEL-5 melanoma -17.6% | UACC-62 melanoma -41.8% | LOX IMVI melanoma 4.45% | SK-MEL-28 melanoma -16.9%

CCC(=O)Oc1ccc(/C(=C(\C)c2ccccc2)c2ccc(OCCN(CC)CC)cc2)cc1
inactive: DU-145 prostate 102% | K-562 leukemia 23% | MALME-3M melanoma 80.3% | MDA-MB-231 breast 89.7% | RXF 393 renal 93.4% | SF-268 CNS 85.5% | SF-295 CNS 95.2% | SF-539 CNS 76.9% | UACC-257 melanoma 87.4% | M14 melanoma 69% | SNB-19 CNS 87.8% | U251 CNS 71.6% | PC-3 prostate 66.7% | SK-MEL-5 melanoma 74.8% | UACC-62 melanoma 93.4% | LOX IMVI melanoma 87.8% | SK-MEL-28 melanoma 80.3%
active: HT29 colon 7.83%

CN1CCN(Cc2ccc(NC(=O)c3cncc(C#Cc4cncc5nccnc45)c3)cc2C(F)(F)F)CC1
inactive: DU-145 prostate 47.7% | K-562 leukemia 10.4% | MDA-MB-231 breast 26.9% | RXF 393 renal 28.1% | SF-268 CNS 58.9% | SF-295 CNS 70.7% | SF-539 CNS 26.9% | UACC-257 melanoma 35.5% | HCT-15 colon 40.6% | HT29 colon 22.7% | SNB-19 CNS 92.1% | U251 CNS 76.3% | PC-3 prostate 67.6% | SK-MEL-5 melanoma 41.9% | UACC-62 melanoma 16.6% | SK-MEL-28 melanoma 13.3%
active: MALME-3M melanoma -17.7% | M14 melanoma 9.82% | LOX IMVI melanoma -7.67%

COc1cc(C#N)cc(OC)c1OCCN(CCOc1c(OC)cc(C#N)cc1OC)S(=O)(=O)c1ccc(C)cc1
inactive: DU-145 prostate 115% | K-562 leukemia 94% | MALME-3M melanoma 108% | MDA-MB-231 breast 112% | RXF 393 renal 70.9% | SF-268 CNS 107% | SF-295 CNS 94.2% | SF-539 CNS 105% | UACC-257 melanoma 97.7% | M14 melanoma 99.7% | HT29 colon 111% | SNB-75 CNS 92.7% | U251 CNS 103% | SK-MEL-5 melanoma 61.8% | UACC-62 melanoma 96.8% | LOX IMVI melanoma 93.1% | SK-MEL-28 melanoma 118%

Reference: PubChem BioAssay (NCI)
